GPR151 activ – activators of human GPR151, primary screen, cell-based, PathHunter beta-arrestin, luminescence; G-protein coupled receptor 151 (Homo sapiens), Q8TDV0; AID 1508602, 2020; activation, % at 11.2 µM; 650,000 tested, 1% active; PathHunter beta-arrestin GPR151 cells; in the data active = activation above about 4.9%;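 note: 0% = median of compound wells and 100% = cells with positive control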
TEAD-YAP block – TEAD-YAP interaction inhibition, primary screen, TEAD-YAP interaction inhibitor project, luminescence, HEK-TIYL cells; TEAD-Gal4/YAP UAS-luciferase luminescence; 640,000 tested, 1.4% active; AID 1259422, 2018; inhibition, % at 9.12 µM; in the data active = inhibition above about 32%;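 note: 0% = median of test compound wells and 100% = reference inhibitor wells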
FBW7 act – FBW7 E3 ligase activators, primary screen, biochemical, AlphaScreen, human; F-box/WD repeat-containing protein 7 (Homo sapiens), Q969H0; AlphaScreen FBW7–phospho-cyclin E peptide binding, activator screen; normalized activity (activation), % at 26.1 µM; 650,000 tested, 0.13% active; AID 1259310, 2017; in the data active = normalized activity above about 1.9%;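 note: purified mutant Fbw7 with reduced substrate affinity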
MITF primary – MITF inhibitors, primary screen, biochemical, AlphaScreen, human. 650,000 tested, 0.91% active. inhibition, % at 2.6 µM. AID 1259374, 2018. Microphthalmia-associated transcription factor (Homo sapiens), O75030. AlphaScreen MITF homodimerization, bead proximity signal; in the data active = inhibition above about 50%;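 note: 0% = vehicle wells with protein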
Target sequence (O75030 whole entry, looked up): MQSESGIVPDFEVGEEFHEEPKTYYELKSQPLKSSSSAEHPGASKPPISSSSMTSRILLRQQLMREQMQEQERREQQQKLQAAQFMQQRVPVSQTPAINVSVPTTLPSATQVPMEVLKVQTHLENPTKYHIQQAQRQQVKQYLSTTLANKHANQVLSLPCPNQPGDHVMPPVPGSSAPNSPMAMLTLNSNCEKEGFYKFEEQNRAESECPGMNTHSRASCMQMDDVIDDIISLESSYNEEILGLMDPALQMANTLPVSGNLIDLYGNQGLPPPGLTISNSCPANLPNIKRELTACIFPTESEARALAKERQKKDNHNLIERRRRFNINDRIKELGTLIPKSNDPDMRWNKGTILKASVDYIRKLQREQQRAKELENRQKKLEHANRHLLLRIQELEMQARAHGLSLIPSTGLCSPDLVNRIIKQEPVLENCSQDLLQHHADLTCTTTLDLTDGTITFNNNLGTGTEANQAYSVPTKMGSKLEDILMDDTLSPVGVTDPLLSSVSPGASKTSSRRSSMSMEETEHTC
Numbers without * were called inactive. Only some compounds are listed: those with a hit (about 3.5% of all), similar ones and a draw of the others.

SMILES	GPR151 activ	TEAD-YAP block	FBW7 act	MITF primary
COc1cccc(/C(C)=N/NC(=O)c2cc(-c3ccncc3)nc3ccccc23)c1	-0.8	48.8*	-0.1	0.5
CN(C)c1ccc2nc3c(nc2c1)C(=O)c1ccccc1C3=O	-2.0	-20.4	-0.1	-8.4
Cc1ccccc1CN1CCNC(=O)C1CC(=O)NCc1ccc(F)cc1F (centres undefined)	0.1	18.6	-0.1	8.2
COC(=O)C1=C(N)n2c(s/c(=C/c3ccco3)c2=O)=C(C(=O)OC)C1c1ccco1 (centres undefined)	0.5	49.1*	0.4	18.5
COc1ccc2cc3c(N)nn(C(=O)Cc4ccccc4OC)c3nc2c1	-0.7	33.2*	0.1	20.8
COc1ccc(N(CC(=O)Nc2ccccc2C)S(=O)(=O)c2ccccc2)c(OC)c1	-0.8	-0.8	0.1	10.3
CCOc1cc(C2Nc3ccc(C(=O)c4ccccc4)cc3NC3=C2C(=O)CC(C)(C)C3)ccc1O (centres undefined)	-1.0	45.2*	0.4	4.0
CCOc1ccc(/C=C/C(=O)Nc2ccccc2F)cc1	-9.3	90.5*	0.2	-2.0
Cc1nc2cc(-c3ccccc3)nn2c(C)c1CCC(=O)O	-5.2	51.2*	0.0	6.2
O=S(=O)(Nc1cccc(-c2nc3cccnc3s2)c1)c1ccccc1F	-1.2	-13.3	0.3	13.3
Cc1ccc(NC(=O)Cn2nnc(-c3ccccc3NC(=O)c3cccs3)n2)cc1	1.9	54.0*	0.1	1.8
Cc1cc(/C=N/NC(N)=S)c(O)c(/C=N/NC(N)=S)c1	-0.2	0.4	-0.9	82.1*
COC(=O)COc1ccc(S(=O)(=O)Nc2ccc(C(N)=O)cc2)cc1C	-1.1	3.0	-0.2	-7.5
CCOC(=O)C1=C(N)n2c(s/c(=C\c3ccc(OC)c(OC)c3)c2=O)=C(C#N)C1c1ccc(OC)c(OC)c1 (centres undefined)	-1.9	59.2*	0.5	8.8
Cc1nc(C(C)NC2CCN(c3ccc(NC(=O)C4CCCC4)cc3)CC2)cs1 (centres undefined)	2.5	-9.1	0.1	4.2
O=C(Nc1ccc2c(c1)OCCO2)c1ccccc1NC(=S)NCCN1CCOCC1	-7.6	73.4*	-0.1	-6.9
COc1ccc(CCNC(=O)c2cnc(Nc3ccncc3)s2)cc1	1.1	-2.6	0.0	-38.8
CSc1ccccc1C(=O)Nc1nc2cc(C)cc(C)c2s1	0.3	-9.7	-0.1	-16.1
CC(C)Cc1nnc2sc(NC(=O)C(C)C)nn12	-0.7	0.2	-0.3	3.3
CCn1c2c(n[n+]1[O-])C(=O)c1ccccc1C2=O	-5.3	100.7*	-0.3	-0.5
O=C1Nc2ccccc2/C1=C\c1nc2ccccc2c(=O)n1-c1cccc([N+](=O)[O-])c1	2.6	40.8*	0.0	19.9
COc1ccc(C2SCCN2S(=O)(=O)c2ccc(NC(C)=O)cc2)cc1OC (centres undefined)	-0.8	1.6	1.9*	14.2
Oc1ccc(CCNc2nc(Nc3ccc(C(F)(F)F)cc3)nc3nc[nH]c23)cc1	3.9	3.0	-0.2	0.2
CCC1CCCCN1S(=O)(=O)c1c(C)[nH]c(=O)[nH]c1=O (centres undefined)	-0.4	2.5	0.0	3.1
COc1cc(C(Nc2cc(C)ccn2)c2ccc3cccnc3c2O)ccc1O (centres undefined)	0.8	-11.2	-0.4	54.3*
SMILES	GPR151 activ	TEAD-YAP block	FBW7 act	MITF primary
COc1ccc(OC)c(/C=C2/N=C(c3cccc([N+](=O)[O-])c3)OC2=O)c1	1.3	3.5	1.9*	15.2
CCOc1ccc(C(=O)N/N=C(\C)c2cccc([N+](=O)[O-])c2)cc1	0.6	-18.3	0.1	-13.3
O=C(N/N=C\c1ccc(O)cc1)c1ccc(=O)[nH]n1	0.7	2.9	0.2	6.1
COC(=O)c1ccc2nc(Nc3nc4ccc(OC)cc4s3)sc2c1	0.9	49.2*	0.1	-3.1
NC(=O)Cn1c(=O)n(CCCC(=O)NCc2ccccc2)c(=O)c2sccc21	1.4	3.6	0.0	12.1
O=C(COn1nnc2ccc([N+](=O)[O-])cc21)Nc1ccc(Br)cn1	0.1	-1.4	0.1	11.0
CCCNCC(O)COC(c1ccccc1)c1ccccc1 (centres undefined)	0.7	-0.9	-0.3	16.9
CCOC(=O)CSc1nc2c(sc(=S)n2Cc2ccccc2)c(=O)n1-c1cccc(Cl)c1	-0.1	9.6	-0.1	2.5
CCOc1cccc(C(Nc2cccc(C)n2)c2ccc3ccc(C)nc3c2O)c1 (centres undefined)	-1.5	-1.8	-0.1	9.2
COc1cccc(-c2nnc(SCC(=O)N3CCC(C)CC3C)n2-c2ccccc2)c1 (centres undefined)	-2.2	-10.3	-0.2	-5.3
COc1ccc(-n2ncc3c(N4CCN(c5ccccc5)CC4)ncnc32)cc1	-0.7	-1.1	0.0	-9.4
COc1cccc(OCC(=O)N2CCCCC2)c1	-0.2	-33.4	0.0	16.2
CCOC(=O)c1[nH]c2c(c1C)C(=O)CC(c1ccc(OC)c(OC)c1)C2 (centres undefined)	0.1	2.6	0.0	7.3
CCOc1ccc(/C=C2/N=C(c3ccc(OC)c(Br)c3)OC2=O)cc1	0.6	-0.8	0.0	-3.4
COc1ccc(NC(=O)CSCC(=O)Nc2ccc(C(C)C)cc2)cc1Cl	1.4	6.9	0.0	9.4
Cc1cc(NC(c2cccc(Br)c2)c2ccc3cccnc3c2O)no1 (centres undefined)	4.1	84.0*	-1.0	16.9
COc1ccc(CCN2C(=O)CCC2CCNCc2cc3c(cc2Cl)OCO3)cc1 (centres undefined)	-0.8	-2.9	0.5	14.0
COc1ccc(N2Cc3ccccc3C2=O)cc1	-7.8	65.8*	0.0	6.4
CN1C(=O)/C(=C\C=C\c2ccco2)SC1=S	1.4	-1.3	-0.8	82.1*
COc1ccc(CCNc2nc(-c3ccc(C(N)=O)cc3)nc3c2ncn3Cc2ccc(C(F)(F)F)cc2)cc1	0.0	4.5	0.0	-4.7
O=C(N1CCN(c2ccccc2)CC1)C12CC3CC(CC(O)(C3)C1)C2	-1.7	-7.1	0.1	5.2
CN1C(/C=C/c2ccccc2Cl)=Nc2cccc3cccc1c23	0.3	-46.6	-0.1	53.2*
COc1ncccc1C(=O)N1CCC(CO)(Cc2cccc(C(F)(F)F)c2)CC1	4.1	-7.5	0.2	3.4
Cc1ccc(CN2CCN(Cc3c(C)n(C)n(-c4ccccc4)c3=O)CC2CCO)o1 (centres undefined)	-1.7	-13.9	-0.1	-8.8
CCOc1ccc(C2C(C(=O)OCCSCC)=C(C)NC3=C2C(=O)C(C(=O)OC)C(C)C3)cc1 (centres undefined)	-1.3	12.1	0.7	6.7
Cc1ccc(C(=O)/C(=C\c2cccs2)c2nc3ccccc3o2)cc1	0.8	72.7*	-0.5	-4.1
O=C(Cc1ccccc1)Nc1ncc(Cc2ccccc2)s1	-1.0	-1.1	-0.1	6.4

From PubChem BioAssay
